# PubChem BioAssay AID624483 (NMMLSC, 2012)
# About 11,000 (3.1%) of roughly 360,000 compounds were called active. Roughly 2% stayed inconclusive and do not appear here. For the sample, actives were picked, then their nearest neighbours and some compounds at random. Unmarked numbers belong to inactive results. Cut-off read from the data, not from the text of the source: active = fluorescence intensity above about 16000; inconclusive = no clear call, values can overlap the other calls; inactive = below that.
# Assay: counter-screen for toxin protease inhibitors: compound fluorescence, primary screen, artefact control for toxin protease inhibitor project, biochemical, multiplex microsphere, HTS (AID 624483)
# Conditions: compound autofluorescence counterscreen, microsphere flow cytometry; stronger effect = higher value
row,Structure (SMILES),fluorescence intensity
1,OC(c1nnc(-c2ccccc2)o1)c1cccs1 (stereo unspecified),4160
2,COc1ccc(-n2nnnc2SCc2nc(N)nc(N3CCOCC3)n2)cc1,2520
3,COc1ccc(CCCNC(=O)C2Cc3c(-c4cccc(C(N)=O)c4)ccnc3O2)cc1 (stereo unspecified),3760
4,O=S(=O)(NC1CCCCC1N1CCC(O)CC1)c1ccc(Cl)cc1 (stereo unspecified),38100 (active)
5,O=C(/C=C/c1cccs1)c1cc(Cl)ccc1OC(=O)N1CCOCC1,2170
6,Cc1ccc(C)c(NC(=S)NNC(=S)Nc2ccc(C(C)C)cc2)c1,3300
7,O=C(NCCCN1CCCCC1)c1ccc2c(c1)NC(=O)C(N1CCOCC1)S2 (stereo unspecified),20400 (active)
8,CCOC(=O)CSc1nc2c(c(=O)n(Cc3ccccc3Cl)c(=O)n2C)n1C,4690
9,O=C(Nc1ccccc1C(=O)O)c1ccc(N2C(=O)C3CC=CCC3C2=O)cc1 (stereo unspecified),4170
10,C/C(=N/NC(=O)c1ccncc1)c1ccc2c(c1)OCO2,3750
11,CCC1(C)N(O)C(C)(C)C(c2ccc(OC)cc2)=[N+]1[O-] (stereo unspecified),5620
12,CCOC(=O)c1c(C)[nH]c(C(=O)OCC(=O)N2CCCC2=O)c1C,6230
13,CCNC(=O)C1(C)CCN(Cc2ccc(C(=O)OCC)o2)C1 (stereo unspecified),4060
14,CNC(=S)N1N=C(c2ccccc2)CC1c1ccc(Br)cc1 (stereo unspecified),23900 (active)
15,C=CCN(CC=C)C(=O)CN1C(=O)c2ccccc2C1=O,16300 (active)
16,CCCS(=O)(=O)NC(=O)C1(C)CCCN(C(=O)c2cccs2)C1 (stereo unspecified),3930
17,CCOC(=O)CC1=C(C(=O)OCC)C2(C(=O)N1)C(C(=O)OC)=C(N)Oc1ccccc12 (stereo unspecified),4280
18,Cc1noc(C)c1C(=O)N1CCC1(C)C(=O)NS(=O)(=O)c1ccc(C#N)cc1 (stereo unspecified),3990
19,CCN(CC)C(=O)C1=C(C)N(Cc2ccc(C(C)(C)C)cc2)C(=O)C(CC(=O)NCc2cccc3ccccc23)C1 (stereo unspecified),3960
20,COC(=O)c1ccc2c(c1)S(=O)(=O)NC2C (stereo unspecified),5730
21,CSc1cccc(NC(=O)C2CCCN2S(=O)(=O)c2ccc3c(c2)CCC(=O)N3)c1 (stereo unspecified),22100 (active)
22,O=C(Cn1cc(C(F)(F)F)ccc1=O)N/N=C/c1ccc(Cl)cc1Cl,1980
23,COC(=O)c1sccc1NS(=O)(=O)c1ccc(F)cc1F,3170
24,CN(C)CCNC(=O)c1cccc(-c2cnc3c(NC=O)cc(-c4cccc(C(F)(F)F)c4)cn23)c1,3700

row,Structure (SMILES),fluorescence intensity
1,O=C(CSc1nnc(Cn2cnc3ccccc32)o1)c1ccccc1,4020
2,COc1ccccc1C1=CC(=O)CCC1,3790
3,CCN(CC)Cc1c(C(=O)OC)nnn1-c1nonc1N,2240
4,Cc1ccc(-c2nc(COC(=O)c3c(C)noc3C)cs2)cc1,9900
5,O=C(NNc1cc(Cl)ccc1Cl)c1cccnc1Cl,4240
6,CCCC(C)C(=O)NCc1ccncc1 (stereo unspecified),2180
7,Cn1ncc2c(Nc3cccc4ccccc34)ncnc21,3210
8,COc1ccc(O)c(/C=N/N=C/c2cccc([N+](=O)[O-])c2)c1,3450
9,CCCS(=O)(=O)NC(=O)C1(C)CCCN(C(=O)c2cc(C)on2)C1 (stereo unspecified),3970
10,CCc1ccc(-c2nnn(Cc3nn[nH]n3)n2)cc1,20100 (active)
11,Cc1ccc(F)c(S(=O)(=O)NC(=O)C2(C)CCN2C(=O)c2ccco2)c1 (stereo unspecified),3860
12,O=C(CN1CCN(C/C=C/c2ccccc2)CC1)Nc1ccc(F)cc1F,4560
13,Cc1ccc(S(=O)(=O)N2CCC(C(=O)OCC(=O)N3CC(=O)Nc4ccccc43)CC2)cc1,23100 (active)
14,Cc1ccc(COc2ccc(/C=N/NC(=O)CN3CCCCC3)cc2)cc1,3530
15,COc1ccc(Cl)cc1NC(=O)CN(C)C(=O)CNC(=O)C12CC3CC(CC(C3)C1)C2,22500 (active)
16,O=C(Cn1cc(/C=N/NC(=O)c2cccc(C(F)(F)F)c2)c2ccccc21)Nc1ccc(F)cc1,23300 (active)
17,COc1ccc(CCNC(=O)C2CCCN(S(=O)(=O)c3ccc(OC)cc3)C2)cc1 (stereo unspecified),5700
18,C=CC[C@@H](Cc1ccc(F)cc1)C(=O)OC[C@H]1CCCN1C(=O)[C@H](CC=C)CC(=O)N(CCO)Cc1ccccc1,3800
19,C=C(C)Cn1c(N2CCCC2)nc2c1c(=O)[nH]c(=O)n2C,5030
20,COC(=O)c1ccc(CN2CCC(CO)(Cc3ccc(OC)cc3)CC2)cc1,3600
21,COc1ccccc1N1CCN(Cc2ccc(OC)c3ccccc23)CC1,21400 (active)
22,Cc1ccc(NS(=O)(=O)c2ccc(C(C)(C)C)cc2)cn1,3470
23,COc1ccc(CCNC(=O)c2cc3sccc3n2C)cc1OC,21800 (active)
24,COC(=O)c1ccc(C)c(NC(=O)Cn2c(C)csc2=O)c1,3770

row,Structure (SMILES),fluorescence intensity
1,Cc1ccc(-n2nc3cc(C)c(NC(=O)c4cccnc4)cc3n2)cc1,3240
2,CCn1c(SCC(=O)c2ccc(Cl)s2)nnc1-c1cccs1,3490
3,COc1ccc(CNC(=O)C2CCCC2)cc1,5540
4,CCCc1nc2oc3c(OCC)ncnc3c2c2c1COC(C)(C)C2,19200 (active)
5,CCC(C)(C(=O)Nc1ccccc1C)N(C(=O)CNC(C)=O)c1ccc(C)cc1 (stereo unspecified),2200
6,O=C(NCc1nnnn1-c1ccc(Cl)cc1)c1ccc([N+](=O)[O-])o1,3830
7,CCC(=O)Nc1nnc(S(=O)(=O)N(CC(C)C)c2ccccc2)s1,3230
8,CC1=C(C(=O)OCC2CCCCC2)C(c2ccc(F)cc2)NC(=O)N1 (stereo unspecified),3520
9,CC(C)(C)S(=O)(=O)N1Cc2cc(CO)cc(CCO)c2[C@H]1CCO,3670
10,CCCCCCN1CCN(C2CN(Cc3cn(Cc4ccc(F)cc4)nn3)S(=O)(=O)C2)CC1 (stereo unspecified),6160
11,O=C(Nc1ccc(N2CCN(C(=O)c3ccccc3)CC2)c(Cl)c1)c1ncn[nH]1,4940
12,Nc1ccc(SCCN2C(=O)c3ccccc3C2=O)cc1,19900 (active)
13,CC1(C(=O)NS(=O)(=O)c2ccccc2)CCN1C(=O)C1CCCCC1 (stereo unspecified),3660
14,O=C(CCC1CCCN(Cc2ccc(O)c(Cl)c2)C1)NCc1ccccc1F (stereo unspecified),4480
15,CCOc1ccc2sc(NS(=O)(=O)c3ccc(N)cc3)nc2c1,3350
16,Cc1cc(C)cc(NS(=O)(=O)Cc2ccccc2)c1,3320
17,Cc1ccc2c(=O)oc(N(C)C)nc2c1,2560
18,O=c1oc2ccccc2c(=O)c2ccccc12,3730
19,CC(=O)c1ccc(Nc2nc(C(N)c3ccccc3)cs2)cc1 (stereo unspecified),3990
20,CN1OC[C@@H]2CN(C(=O)c3cccnc3)[C@H](c3ccc(N4CCCCC4)cc3)C[C@@H]21,4430
21,c1ccc2[nH]c(-c3nc4ccccc4[nH]3)nc2c1,16500 (active)
22,CCCCC(CC)C(=O)Nc1ccc(Cl)cn1 (stereo unspecified),21400 (active)
23,Cc1ccccc1S(=O)(=O)N1[C@@H](c2cccc(Cl)c2)C(C(=O)OC(C)(C)C)=CC[C@H]1c1ccc(Cl)cc1,4430
24,CC(=O)NC(c1cccs1)c1cc(Br)c2cccnc2c1O (stereo unspecified),3590

row,Structure (SMILES),fluorescence intensity
1,O=C(Oc1ccccc1)c1ccc2nccnc2c1,16700 (active)
2,CCCNC(=O)C1(C)CCCN(C(=O)c2cccc(OC(C)=O)c2C)C1 (stereo unspecified),2790
3,Oc1c(Cl)cc(Cl)cc1/C=N/c1ncn[nH]1,4010
4,CCCCC(O)C1=C[N+](=O)CC=C1 (stereo unspecified),4270
5,COc1ccccc1N1CCN(C(=O)c2cc(-c3ccc(Cl)c(Cl)c3)on2)CC1,16600 (active)
6,Cc1ccc(N(CC(=O)Nc2cccc(N(C)S(C)(=O)=O)c2)S(C)(=O)=O)cc1,24500 (active)
7,COc1ccc(-n2c(SCC(=O)Nc3ccc4c(c3)OCO4)nnc2C(C)N2CCCCC2)cc1 (stereo unspecified),6740
8,O=C(Nc1cccc(NC(=O)c2ccco2)c1)c1cnccn1,23700 (active)
9,S=c1[nH]nc2c3c4c(sc3ncn12)CCCC4,2950
10,CCOC(=O)C1CCCCN1Cc1ccc(OC)c(OC)c1OC (stereo unspecified),21900 (active)
11,O=[N+]([O-])c1ccccc1SNc1ccccn1,2510
12,OC(c1ccc(Cl)c(F)c1)c1ncc(-c2ccccc2Cl)[nH]1 (stereo unspecified),3970
13,CN(C)/C=C/C(=O)c1ccccc1F,4920
14,CCOC(=O)C1(C)CCCN(C(=O)c2ccc(N(C)C)cc2)C1 (stereo unspecified),9620
15,CC(NC(=O)c1ccco1)C(=O)Nc1nc(-c2ccccn2)cs1 (stereo unspecified),20700 (active)
16,COc1ccc(NC(=O)COC(=O)C2COc3ccccc3O2)cc1 (stereo unspecified),3930
17,CCOC(=O)N1CCC(NC(=O)Cc2cn(C)c3ccccc23)CC1,2810
18,CC(O)C(NS(=O)(=O)c1ccc(Cl)cc1)C(=O)OCc1cc([N+](=O)[O-])cc2c1OCOC2 (stereo unspecified),3270
19,FC(F)(F)c1ccccc1Cc1c(-c2ccccc2)nc2c3ccccc3ccn12,6460
20,COc1ccccc1-c1cc2nc(NCc3cccc(Cl)c3)ccn2n1,3660
21,CCOc1cc(C)c(S(=O)(=O)NCc2ccccn2)cc1C,3700
22,COC(=O)c1sccc1NC(=O)CC1C(=O)NCCN1C(=O)Nc1ccc(F)cc1F (stereo unspecified),6320
23,Cc1nc(SCC(=O)N2CCc3ccccc3C2)c2c(C)c(C)sc2n1,5870
24,CC(C)(C)C(=O)c1c(N)[nH]c(C(=O)c2ccccc2)c1-c1ccc(F)cc1,4830
